Source: PubChem BioAssay
TEAD-YAP inh = TEAD-YAP interaction inhibition, primary screen, TEAD-YAP interaction inhibitor project, luminescence, HEK-TIYL cells; TEAD-Gal4/YAP UAS-luciferase luminescence; inhibition, % at 9.12 µM; hit rate 1.4% among 640,000; AID 1259422, 2018; in the data active means inhibition above about 32%;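 further: 0% = median of test compound wells and 100% = reference inhibitor wells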
GPR151 ag = activators of human GPR151, primary screen, cell-based, PathHunter beta-arrestin, luminescence; PathHunter beta-arrestin GPR151 cells; activation, % at 11.2 µM; hit rate 1% among 650,000; AID 1508602, 2020; in the data active means activation above about 4.9%;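 further: 0% = median of compound wells and 100% = cells with positive control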
Target sequence (Q8TDV0 whole entry, looked up): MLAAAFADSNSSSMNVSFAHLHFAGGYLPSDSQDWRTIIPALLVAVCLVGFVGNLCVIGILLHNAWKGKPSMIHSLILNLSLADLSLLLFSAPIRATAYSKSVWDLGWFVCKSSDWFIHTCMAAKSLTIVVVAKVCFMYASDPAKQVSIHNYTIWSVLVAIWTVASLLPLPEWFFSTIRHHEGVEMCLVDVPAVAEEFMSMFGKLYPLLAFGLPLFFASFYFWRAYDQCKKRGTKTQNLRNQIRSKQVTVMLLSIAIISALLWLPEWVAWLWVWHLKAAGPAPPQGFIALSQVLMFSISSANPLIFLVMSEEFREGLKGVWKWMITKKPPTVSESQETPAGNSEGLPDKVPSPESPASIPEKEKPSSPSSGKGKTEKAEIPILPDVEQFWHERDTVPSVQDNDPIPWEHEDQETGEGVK
MITF primary = MITF inhibitors, primary screen, biochemical, AlphaScreen, human. Microphthalmia-associated transcription factor (Homo sapiens), O75030. AlphaScreen MITF homodimerization, bead proximity signal. inhibition, % at 2.6 µM. hit rate 0.91% among 650,000; in the data active means inhibition above about 50%;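 further: 0% = vehicle wells with protein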
FBW7 activator = FBW7 E3 ligase activators, primary screen, biochemical, AlphaScreen, human; F-box/WD repeat-containing protein 7 (Homo sapiens), Q969H0; AlphaScreen FBW7–phospho-cyclin E peptide binding, activator screen; normalized activity (activation), % at 26.1 µM; hit rate 0.13% among 650,000; AID 1259310, 2017; in the data active means normalized activity above about 1.9%;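 further: purified mutant Fbw7 with reduced substrate affinity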
MITF inh conf = MITF inhibitors, retest of hits, confirmation, biochemical, AlphaScreen, triplicate; shares compounds with MITF primary; AlphaScreen MITF homodimerization, biotin/His-MITF beads; inhibition, % at 2.6 µM; hit rate 16% among 4,700; AID 1259372, 2018;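 active means inhibition above a cutoff derived from the DMSO control wells, cut at about 28% in these data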;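 further: 0% = MITF dimer wells with DMSO only; inhibitors lower the bead chemiluminescence by keeping MITF from dimerizing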
AlphaScreen DR = AlphaScreen optical interference compounds, dose response, counter-screen, biochemical, HTS; AlphaScreen optical interference counterscreen, cell-free; AID 1259373, 2018; shares compounds with MITF primary; hit rate 6% among 480; IC50, µM; call rule not given here
AlphaScreen intf2 = AlphaScreen optical interference compounds, counter-screen for MITF inhibitor project, biochemical, triplicate. hit rate 7.6% among 4,700. inhibition, % at 2.6 µM. shares compounds with MITF primary. LysRS AlphaScreen counterscreen, signal interference;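 active means inhibition above a cutoff derived from the DMSO control wells, cut at about 30% in these data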
Numbers without * were called inactive. This is a sample that favours compounds with a hit; in the whole collection about 3.5% have one here.

How did COc1cc(OC)cc(C(=O)N2CCN(Cc3ccccc3C(F)(F)F)CC2)c1 do in these assays?
TEAD-YAP inh: 1.8; GPR151 ag: 2.5; MITF primary: 62.2*; FBW7 activator: -0.3; MITF inh conf: -3.5; AlphaScreen intf2: -2.3

Results for c1ccc(Nc2nc(Nc3ccccc3)c3[nH]cnc3n2)cc1 ?
TEAD-YAP inh: 7.0; GPR151 ag: -1.1; MITF primary: 26.1; FBW7 activator: 0.5

What do the screens show for `CCC1C(=O)NCCN1C(=O)C1CC(Cc2cccc(OC)c2)=NO1` (stereo not given)?
TEAD-YAP inh: -0.9; GPR151 ag: 2.2; MITF primary: 6.3; FBW7 activator: 0.1

How did CCOC(=O)CN1C(=O)S/C(=C/c2ccsc2)C1=O do in these assays?
TEAD-YAP inh: 5.2; GPR151 ag: -0.9; MITF primary: 18.1; FBW7 activator: -0.1

Results for O=C(Nc1ccc2c(c1)OCO2)Oc1ccccc1 ?
TEAD-YAP inh: -40.5; GPR151 ag: 1.1; MITF primary: 11.0; FBW7 activator: -0.1

Results for Cc1cc(C(=O)O)c(-n2cccc2)s1 ?
TEAD-YAP inh: -3.4; GPR151 ag: 0.0; MITF primary: 1.1; FBW7 activator: -0.2

What do the screens show for `CN1CCN(C(=O)C2CCCN(S(=O)(=O)N3CCCCC3)C2)CC1` (stereo not given)?
TEAD-YAP inh: -6.5; GPR151 ag: -0.6; MITF primary: 64.6*; FBW7 activator: -0.1; MITF inh conf: -1.5; AlphaScreen intf2: -0.1

Results for COc1ccc2c(-c3ccccc3)cc(=O)oc2c1 ?
TEAD-YAP inh: -52.6; GPR151 ag: -0.9; MITF primary: 2.2; FBW7 activator: 0.3

What do the screens show for `Cn1c(=O)c2c(n(C)c1=O)=NC1(CCCCC1)ON=2`?
TEAD-YAP inh: 1.1; GPR151 ag: 0.2; MITF primary: -14.8; FBW7 activator: 0.1

What do the screens show for `CCOC(=O)CCCCC(=O)c1[nH]c(=O)n(C(=O)c2ccccc2)c1C`?
TEAD-YAP inh: -4.6; GPR151 ag: -0.3; MITF primary: 89.3*; FBW7 activator: -1.6; MITF inh conf: 115.1*; AlphaScreen intf2: 98.3*

What do the screens show for `CCOc1ccc(-c2nnn(CC(C)=O)n2)cc1OCC`?
TEAD-YAP inh: -52.5; GPR151 ag: 0.1; MITF primary: 5.5; FBW7 activator: -0.1

Results for CCc1cccc(NC(=O)Nc2ccccc2)c1 ?
TEAD-YAP inh: -82.7; GPR151 ag: -0.3; MITF primary: -8.9; FBW7 activator: 0.6

How did COc1ccccc1NC(=S)N(CCN(C)C)C(C)c1ccccn1 (stereo not given) do in these assays?
TEAD-YAP inh: 0.3; GPR151 ag: -0.1; MITF primary: 65.6*; FBW7 activator: -0.3; MITF inh conf: -50.4; AlphaScreen intf2: 100.3*

Results for O=C(O)C1CCN(c2ncc(-c3ccc(Cl)cc3)cn2)CC1 ?
TEAD-YAP inh: -16.8; GPR151 ag: 1.2; MITF primary: 60.7*; FBW7 activator: 0.1; MITF inh conf: 9.7; AlphaScreen intf2: 9.0

How did CC1CCCCC1N1CCN(Cc2ccco2)CC1 (stereo not given) do in these assays?
TEAD-YAP inh: 4.6; GPR151 ag: -0.7; MITF primary: 69.4*; FBW7 activator: 0.1; MITF inh conf: -2.6; AlphaScreen intf2: 5.1

What do the screens show for `O=C(c1ccccc1F)N1CCN(Cc2ccccc2C(F)(F)F)CC1`?
TEAD-YAP inh: -2.7; GPR151 ag: -0.8; MITF primary: 58.3*; FBW7 activator: 0.0; MITF inh conf: 1.2; AlphaScreen intf2: -9.0

What do the screens show for `Cc1ccc(-n2cc3c(c(C#N)c2=N)CC(C)(C)CC3=O)cc1C`?
TEAD-YAP inh: -9.0; GPR151 ag: 3.7; MITF primary: 13.7; FBW7 activator: 0.2
